TbPYK inhibitor = T. brucei pyruvate kinase inhibition. Q57TT1. TbPYK enzyme, Kinase-Glo Plus ATP luminescence, 45 min. Potency, µM (top dose mostly 76.8 µM), most hits filed as inhibitors. 410,000 tested, 0.12% active; note: nearly all actives have a fitted effect of over 50% in size
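Activity of T. brucei pyruvate kinase was followed by Kinase-Glo Plus luminescence after the enzyme reacted 45 min at room temperature with 130 uM ADP (final) and substrate. Test compounds were added before ADP at multiple concentrations.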
SARS PLP yeast = blocks SARS-CoV papain-like protease in a yeast assay; S. cerevisiae expressing SARS-CoV PLpro, growth rescue; Potency, µM (titrated, usually from 32.9 µM), most hits filed as activators; 330,000 tested, 0.19% active; AID 485353; calls by dose curve; note: nearly all actives have a fitted effect of over 55% in size
CHX counter = counter-screen for Shiga toxin inhibitors: cycloheximide protein synthesis inhibition. cell reporter, cycloheximide protein synthesis inhibition counterscreen. max response, %. 300,000 tested, 12% active; in the data active = max response mostly above about 13%, no sharp cut-off; inactive = mostly below about 14%; note: read at 38.3 µM for the half of the compounds with a filed dose
NS1 function inh = influenza NS1 inhibition; 270,000 tested, 0.4% active; AID 2326; Potency, µM (top dose mostly 46.1 µM); calls by dose curve; note: actives are rising curves; nearly all actives have a fitted effect of over 50% in size
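In this qHTS, NS1 from influenza A is expressed in budding yeast, where it slows growth. Cells are switched from glucose to 2% galactose medium (pH 6.0, -URA), treated with compound, and growth recovery is read at OD600.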
Shiga inhibitor = blocks Shiga toxin action in Vero cells; 290,000 tested, 9.2% active; AID 2315; Vero cells, Shiga toxin protein synthesis inhibition reporter; inhibition, % at 38.7 µM; in the data active = inhibition mostly above about 28%, no sharp cut-off; inactive = mostly below about 43%
LmPK inh = inhibitors of Leishmania mexicana pyruvate kinase; Q27686; 290,000 tested, 0.37% active; purified LmPK, Kinase-Glo ATP luminescence, 1 h; Potency, µM (top dose mostly 57.5 µM), usual class: inhibitors
Target sequence (Q27686 whole entry, looked up): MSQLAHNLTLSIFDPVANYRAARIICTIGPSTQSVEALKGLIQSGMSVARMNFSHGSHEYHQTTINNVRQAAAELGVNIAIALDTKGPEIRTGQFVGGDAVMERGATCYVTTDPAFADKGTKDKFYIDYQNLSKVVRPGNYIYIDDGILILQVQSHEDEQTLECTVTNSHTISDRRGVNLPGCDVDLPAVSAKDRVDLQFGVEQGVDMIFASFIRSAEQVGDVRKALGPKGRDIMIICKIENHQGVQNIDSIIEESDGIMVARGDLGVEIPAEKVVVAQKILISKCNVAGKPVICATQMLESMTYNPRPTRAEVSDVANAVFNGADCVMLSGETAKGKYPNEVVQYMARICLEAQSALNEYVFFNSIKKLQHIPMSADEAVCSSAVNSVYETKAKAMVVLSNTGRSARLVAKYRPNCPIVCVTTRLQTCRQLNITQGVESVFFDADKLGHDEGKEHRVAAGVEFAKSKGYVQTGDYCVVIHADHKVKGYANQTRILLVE
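In 50 mM imidazole pH 7.2 with 7 mM MgCl2, LmPK (0.1 nM) turned over PEP (0.5 mM) and ADP (0.1 mM) for 1 h at room temperature. Luciferase read-out of ATP.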
Large screens that a line does not name were inactive. The full list was thinned out, with hits kept by preference. Unless noted, calls come from the whole dose curve; as a rule, active = well fitted curve in the direction sought with a large enough effect; inconclusive = small, poorly fitted or top-dose-only effect, or another doubt; inactive = no such curve, though single readings can be large; an effect the other way counts as inactive or inconclusive.

COc1ccc(-c2cn(-c3ccccc3)nc2CO)cc1	CHX counter 37, Shiga inhibitor 111
C/C=C(\C)c1nnc(NC(=O)OCC)s1	CHX counter 15, Shiga inhibitor 42
CCCCNC(=O)CSc1nc2cc3c(cc2c(=O)n1CCCC(=O)NCc1ccc(OC)cc1)OCO3	none (no result: SARS PLP yeast, CHX counter, NS1 function inh, Shiga inhibitor, LmPK inh)
CC(=O)c1cccc2c(O)c(C3=Nc4ccccc4C3=O)[nH]c12	TbPYK inhibitor inconclusive, CHX counter 48, Shiga inhibitor 89, LmPK inh 25µM
CCCc1nn2c(=O)cc(COC(=O)c3cccc(NC(=O)COc4ccc(F)cc4)c3)nc2s1	none (no result: SARS PLP yeast, CHX counter, NS1 function inh, Shiga inhibitor, LmPK inh)
O=C1/C(=C/Nc2cccc([N+](=O)[O-])c2)CCc2ccccc21	CHX counter 81.3
COc1ccc(OCc2ccc(C(=O)N3CCOCC3)cc2)cc1	CHX counter 28, Shiga inhibitor 56
Cc1ccc(/C=N/Nc2nc3ccccc3s2)o1	CHX counter 43, Shiga inhibitor 75
O=S(=O)(c1ccccc1)N1CCC2(CCCN(Cc3ccncc3)C2)CC1	none (no result: SARS PLP yeast, CHX counter, NS1 function inh, Shiga inhibitor, LmPK inh)
O=C(Nc1ccc(OCc2ccccc2)cc1)c1ccccc1	CHX counter 14 (no result: NS1 function inh)
COc1nc(C)ccc1-c1noc(-c2ccco2)n1	CHX counter 39, Shiga inhibitor 81, LmPK inh inconclusive
CCOC(=O)c1cc(S(=O)(=O)N2CCN(c3ccc(C(C)=O)cc3)CC2)[nH]n1	none (no result: SARS PLP yeast, CHX counter, NS1 function inh, Shiga inhibitor, LmPK inh)
CCOC(=O)N1CCC(NC(=O)c2ccc3c(Cl)c4c(nc3c2)CCCC4)CC1	none
O=C(COc1ccc2ccccc2c1)N1CCN(c2ccccc2)CC1	none (no result: CHX counter, NS1 function inh, Shiga inhibitor, LmPK inh)
Cc1cc(C(=O)N/N=C2\CCCC(=O)C2)c(C)n1-c1ccccc1	CHX counter 17, Shiga inhibitor 30
COc1ccc(N=C2NC(=O)/C(=C\c3ccco3)S2)cc1	CHX counter 23, Shiga inhibitor 66 (no result: NS1 function inh)
CCOC(=O)c1sc(=NC(=O)c2ccco2)n(C)c1C	CHX counter 60, Shiga inhibitor 73 (no result: NS1 function inh)
CCOC(=O)C1(Cc2ccc(Cl)cc2)CCN(C(=O)c2cnc(C)cn2)CC1	none
CCSc1ncnc2c1sc1nc3c(cc12)COC(C)(C)C3	CHX counter 19
Cc1ccc(-c2csc(=Nc3ccccc3)n2Cc2ccc3c(c2)OCO3)cc1C	none (no result: SARS PLP yeast, CHX counter, NS1 function inh, Shiga inhibitor, LmPK inh)
c1ccc(-c2nnsc2-c2ncc[nH]2)cc1	none
O=C(Cc1ccc(Cl)cc1)NNC(=S)NC(=O)c1cccs1	Shiga inhibitor 34.1
CN(C)CCNC(=S)Nc1ccc(-c2nc3ccccc3[nH]2)cc1	CHX counter 46, Shiga inhibitor 122 (no result: NS1 function inh)
Clc1ccc(-c2cc(CN3CCCCC3)no2)cc1Cl	CHX counter 34, Shiga inhibitor 62
CC(=O)Nc1ccc(C(=O)OCC(=O)c2ccc(F)cc2)cc1	CHX counter 25.1, Shiga inhibitor 33.6
O=C(CN1CCOCC1)Nc1ccc2c(c1)CCC2	CHX counter 16.6
CC(C)(C)c1ccc2cc(F)cc(F)c2n1	none (no result: SARS PLP yeast, CHX counter, NS1 function inh, Shiga inhibitor, LmPK inh)
NC(Cc1ccccc1)(C(=O)O)C(=O)O	none (no result: TbPYK inhibitor, SARS PLP yeast, CHX counter, Shiga inhibitor, LmPK inh)
Cc1cccc(OCC(=O)Nc2cc(C)on2)c1	CHX counter 16, Shiga inhibitor active
O=C(Cc1ccc(F)cc1)NCCc1ccccc1	none
COc1ccccc1CNC(=O)CCCC(=O)n1nc(C)c2ccccc21	none
COc1ccc(/C=N/NC(=O)c2[nH]c(C)c(C(=O)N/N=C/c3ccc(OC)cc3)c2C)cc1	none
Cc1ccc(OCC(=O)N2CCC(C)CC2)c([N+](=O)[O-])n1	none (no result: CHX counter, NS1 function inh, Shiga inhibitor, LmPK inh)
COc1cc(Cl)ccc1OCc1cc(C(=O)N(C)C2CCOC2)no1 (stereo unspecified)	CHX counter 37, Shiga inhibitor 60
CC(C)COc1ncnc2c1sc1nc3c(cc12)COC(C)(C)C3	Shiga inhibitor 21 (no result: TbPYK inhibitor)

Compound activity deposited in PubChem BioAssay by National Center for Advancing Translational Sciences (NCATS).
